Most compounds without a hit are left out; they make up all but 18% or so of the library.
VP16 counter: counter-screen for ROR gamma inhibitors: Gal4-VP16 reporter | Potency, µM (series often up to 53.6 µM), without a hit: at the top dose activity, negative = inhibition, usual class: inhibitors | 310,000 tested, 3.5% active | AID 2546 | Drosophila S2 Gal4-VP16 UAS-luciferase, luminescence, 20 h;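 note: Gal4-VP16 expression switched on by copper sulfate through the metallothionein promoter; potency is the fitted concentration of half-maximal effect; nearly all actives have a fitted effect of over 50% in size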
RORgamma inh: blocks mouse ROR gamma transcriptional activity; P51450; Drosophila S2 Gal4-RORgamma UAS-luciferase reporter, 20 h; Potency, µM (top dose mostly 53.6 µM), for the others: top-dose activity change, negative = inhibition, actives largely listed as inhibitors; 310,000 tested, 5.4% active; AID 2551; note: potency is the fitted concentration of half-maximal effect; nearly all actives have a fitted effect of over 60% in size
Target sequence (P51450 whole entry, looked up, the tested form may be a part): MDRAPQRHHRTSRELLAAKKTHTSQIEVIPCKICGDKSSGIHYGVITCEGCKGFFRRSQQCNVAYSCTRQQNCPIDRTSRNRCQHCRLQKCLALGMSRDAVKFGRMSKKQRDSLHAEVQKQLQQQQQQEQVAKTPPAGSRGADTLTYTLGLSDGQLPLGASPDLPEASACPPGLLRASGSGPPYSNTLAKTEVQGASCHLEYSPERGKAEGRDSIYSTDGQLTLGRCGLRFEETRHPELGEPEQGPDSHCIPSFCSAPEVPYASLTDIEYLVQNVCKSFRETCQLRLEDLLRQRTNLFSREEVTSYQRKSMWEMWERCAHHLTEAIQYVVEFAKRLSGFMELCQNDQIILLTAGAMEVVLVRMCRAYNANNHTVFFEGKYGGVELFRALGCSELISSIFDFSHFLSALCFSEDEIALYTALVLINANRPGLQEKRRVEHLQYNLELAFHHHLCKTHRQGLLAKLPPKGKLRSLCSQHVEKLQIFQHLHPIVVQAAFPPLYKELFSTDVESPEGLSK
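A Gal4/UAS one-hybrid system in insect cells: metallothionein-promoter Gal4–ROR gamma fusion plus Photinus luciferase reporter. Copper sulfate 700 uM final, 20 hr ambient incubation, luminescent detection after 10 min with reagent.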
IL1B secr inh: inhibitors of inflammasome signaling (IL-1 beta secretion) | AID 743279 | 360,000 tested, 4.7% active | activity change, % at 57.5 µM | THP-1 LPS/ATP IL-1B secretion, AlphaLISA, 16 h; stronger effect = lower value; in the data active = activity change below about -50%; inconclusive = mostly about -30% to -49%
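Secreted IL-1B measured by AlphaLISA bead assay after 16 h compound exposure of THP-1 cells; compounds (final up to 57.5 uM) added 1 h before LPS (250 ng/mL) and ATP (1.25 mM) stimulation; lower signal means less secretion.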
LDHA block: blocks human lactate dehydrogenase A; purified LDHA, NADH/diaphorase-resazurin fluorescence; stronger effect = lower value; 480,000 tested, 0.15% active; AID 1347041; P00338; activity change, % (values are at about 110 or 230 µM); in the data active = activity change below about -30%; inconclusive = mostly about -25% to -30%;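 note: plate controls were DMSO wells for no effect and wells without enzyme for full effect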
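LDH5 2 nM; NADH 0.06 mM, pyruvate 0.2 mM; 200 mM Tris pH 7.4, EDTA, Tween-20; 5 min RT. Detection: diaphorase 0.133 mg/mL + resazurin 37 µM, fluorescence ex540/em590 at 0 and 20 min; normalized to enzyme-free and DMSO wells.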
DT40 TDP1 CPT: DT40-hTDP1 cell growth loss with CPT. Potency, µM (titrated, usually from 46.2 µM), without a hit: at the top dose activity change, negative = growth inhibition, usual class: inhibitors. chicken DT40 Tdp1-/-;hTDP1 cells + 20 nM CPT, ATP luminescence, 48 h. 420,000 tested, 12% active; note: potency is the fitted concentration of half-maximal effect; nearly all actives have a fitted effect of over 55% in size
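Chicken DT40 Tdp1-/- cells complemented with human TDP1, 400 cells/well, exposed to compounds plus 20 nM camptothecin for at least 48 h at 37 C; viability read as ATP content by CellTiter-Glo luminescence.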
DT40 TDP1 no CPT: qHTS for Inhibitors of human tyrosyl-DNA phosphodiesterase 1 (TDP1): qHTS in cells in absence of CPT; 420,000 tested, 15% active; AID 686978, 2013; DT40 Tdp1-/- hTDP1 cells, no CPT, ATP luminescence, 48 h; Potency, µM (titrated, usually from 46.2 µM), for the others: at the highest dose activity change, negative = growth inhibition, most hits filed as inhibitors; note: potency is the fitted concentration of half-maximal effect; nearly all actives have a fitted effect of over 55% in size
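Stably hTDP1-transfected Tdp1-null chicken DT40 cells were treated with library compounds minus camptothecin and grown for at least 48 hr at 37 °C, after which cellular ATP was quantified by luminescence.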
An asterisk follows results filed as active; i = inactive; ? = inconclusive; · = no result shown; [ ] = another dose, or the depositor's remark. Unless noted, calls come from the whole dose curve; as a rule, active = well fitted curve in the direction sought with a large enough effect; inconclusive = small, poorly fitted or top-dose-only effect, or another doubt; inactive = no such curve, though single readings can be large; an effect the other way counts as inactive or inconclusive. Unless noted, % is set by controls: 0 for no effect and ±100 for the full control effect.

SMILES	VP16 counter	RORgamma inh	IL1B secr inh	LDHA block	DT40 TDP1 CPT	DT40 TDP1 no CPT
COc1cccc(N2CC(NC(=O)Nc3nc4c(C)cccc4s3)CC2=O)c1 (stereo unspecified)	·	·	·	-11	·	·
OC(COc1ccccc1)CN1C2=NCCCN2c2ccccc21 (stereo unspecified)	·	11%[0.365 µM]	-15	-5	?	10µM*
Cc1cc(C(=O)NCC2CCC3(CCN(Cc4cccc(F)c4F)CC3)O2)n(C)n1 (stereo unspecified)	·	·	·	·	21µM*	12µM*
COC(=O)c1sccc1NC(=O)Nc1ccc(OC)c(OC)c1	0%	17%	-22	3	-27%	22%
COc1ccc(C(CCN2CCN(c3ccccc3)CC2)c2c(O)cc(OC)cc2OC)cc1 (stereo unspecified)	-1%	0%	-7	1	16µM*	21µM*
COc1ccc(Cc2c(-c3ccc(OC)c(OC)c3)nc3ccc(C)cn23)c(C)c1	·	·	-6	1	?	16µM*
CC(OC(=O)c1ccc(F)cc1)C(=O)Nc1nc(-c2cccc([N+](=O)[O-])c2)cs1 (stereo unspecified)	-7%	44%	?	-11	?	?
Cc1ccc(-c2[nH]c3ccccc3c2C)cc1	·	·	·	1	·	·
CCOC(=O)N1CCC(NC(=O)c2ccc3c(c2)N(C)CCS3)CC1	-15%	26%	9	4	?	?
O=C(Cc1cccs1)Nc1nnc(SCc2ccc(Br)cc2)s1	-12%	-25%	3	-2	-14%	?
Cc1nnc(NC(=O)c2cccc3c2ccn3C)s1	·	·	·	-3	·	·
S=C(Nc1ccc(Cl)cc1)Nc1cccc2cnccc12	-1%	-20%	?	21	?	23µM*
CCCN1C(=O)S/C(=C\c2ccc(N3CCOCC3)o2)C1=O	4.5µM*	5.6µM*	-98*	33	?	21µM*
CC(=O)Nc1ccc(NC(=S)NC(NC(=O)c2cccc(C)c2)C(Cl)(Cl)Cl)cc1 (stereo unspecified)	·	·	·	0	·	·
CC(C)CC(=O)NN=C1CCC(C(C)(C)C)CC1 (stereo unspecified)	·	·	·	16	·	·
CC(C)CNc1nc(C(=O)Nc2nnc(C(C)(C)C)s2)cs1	·	·	·	6	·	·
COc1ccc(-c2csc(NC(=O)CN3C(=O)C4CCCCC4C3=O)n2)cc1OC (stereo unspecified)	-6%	14%	i	-4	-1%	-28%
COc1ccc(/C=C2/SC(=S)N(CCCC(=O)Nc3cccc(O)c3)C2=O)cc1	2.5µM*	0.32µM*	-79*	-7	?	?
Cc1nnc(C)n1/N=C/c1cccn1C	2%	20%	-1	-9	?	?
COc1ccc(C(=O)CC(Nc2ccc([N+](=O)[O-])cc2)c2ccc(OC)cc2)cc1 (stereo unspecified)	3%[0.365 µM]	-3%	-7	-5	?	18µM*
COc1ccc2c(/C=N/NS(=O)(=O)c3ccc(C)cc3)c[nH]c2c1	0%	-10%	-3	-7	0%	-9%
Cc1cccc(CC(=O)Nc2c(C(=O)Nc3cccc(F)c3)oc3ccccc23)c1	·	·	·	5	?	?
CN(C)N=C1c2cc(S(=O)(=O)N(C)C)ccc2-c2ccc(S(=O)(=O)N(C)C)cc21	12%	-18%	9	-2	4.6µM*	2.9µM*
